From PubChem
Most compounds without a hit are left out; they make up all but 19% or so of the library.
Pf growth 48h: Primary qHTS for delayed death inhibitors of the malarial parasite plastid, 48 hour incubation; P. falciparum luciferase growth in erythrocytes, 48 h; 5.9% of 310,000 active; Potency, µM (doses to about 28.7 µM), for inactives: at the highest dose activity change, negative = inhibition, usual class: inhibitors; further: potency means the concentration at half of the fitted maximal effect; on the % scale 0 is the no-effect control and ±100 the full control effect
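A one-generation exposure of luciferase-tagged malaria parasites in RPMI 1640/Albumax erythrocyte culture, 37 C and 5% CO2. Inhibition is inferred from decreased luminescence after adding detection reagent.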
AMA1-RON2 inh: qHTS for Inhibitors of AMA1-RON; Towards Development of Antimalarial Drug Lead: Primary Screen; AlphaScreen AMA1-biotinylated RON2 peptide binding; Potency, µM (top dose mostly 58.2 µM), for inactives: at the top dose activity change, negative = inhibition, actives largely listed as inhibitors; Plasmodium falciparum AMA1 (3D7) - RON2 peptide interaction; 0.2% of 360,000 active;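 further: potency means the concentration at half of the fitted maximal effect; 0% = vehicle wells and -100% = peptide control; nearly all actives have a fitted effect of over 45% in size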
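AMA1 (3D7) with his tag at 25 nM final met compounds first, then biotinylated RON2 peptide at 25 nM; detection used donor plus acceptor beads, 10 µg/mL apiece, read by AlphaScreen after 30 min at room temperature.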
Shiga toxin inh: A qHTS for Small Molecule Inhibitors of Shiga Toxin. Vero cells, Shiga toxin protein synthesis inhibition reporter. inhibition, % at 38.7 µM. 9.2% of 290,000 active. AID 2315, 2010; in the data active means inhibition mostly above about 28%, no sharp cut-off; inactive means mostly below about 43%; further: 0% is about no effect
CHX counter: Cycloheximide Counterscreen for Small Molecule Inhibitors of Shiga Toxin. cell reporter, cycloheximide protein synthesis inhibition counterscreen. 12% of 300,000 active. AID 2314, 2010. max response, %; in the data active means max response mostly above about 13%, no sharp cut-off; inactive means mostly below about 14%; further: read at 38.3 µM for the half of the compounds with a filed dose; 0% is about no effect
Pf growth 96h: Primary qHTS for delayed death inhibitors of the malarial parasite plastid, 96 hour incubation; Potency, µM (titrated, usually from 28.7 µM), inactives show at the highest dose activity change, negative = inhibition, hits mostly inhibitors; P. falciparum luciferase reporter growth, 96 h; 6.9% of 320,000 active; further: potency means the concentration at half of the fitted maximal effect; on the % scale 0 is the no-effect control and ±100 the full control effect
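Delayed-death screen, second-generation endpoint: infected erythrocytes, 2% hematocrit, 0.05% parasitemia final; 96 hours at 37 C, 5% CO2; luciferase detection reagent; luminescence decrease equals reduced growth.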
SARS PLpro yeast: qHTS of Yeast-based Assay for SARS-CoV PLP; Potency, µM (highest dose often 32.9 µM), for inactives: top-dose activity, positive = growth rescue, most hits filed as activators; AID 485353, 2010; 0.19% of 330,000 active; S. cerevisiae expressing SARS-CoV PLpro, growth rescue; calls by dose curve; further: potency means the concentration at half of the fitted maximal effect; 0% is about no effect; nearly all actives have a fitted effect of over 55% in size
Active calls of the source: *; [ ] = another dose, or the depositor's remark. Unless noted, the call rests on the fitted dose curve; in most records, active means well fitted curve in the direction sought with a large enough effect; inconclusive means small, poorly fitted or top-dose-only effect, or another doubt; inactive means no such curve, though single readings can be large; an effect the other way counts as inactive or inconclusive.

Results for CO/N=C(\C(=O)O)c1csc(NN=C(C)C)n1 ?
Pf growth 48h: 8%; AMA1-RON2 inh: 57%; Shiga toxin inh: 23; CHX counter: 16; Pf growth 96h: 74%; SARS PLpro yeast: 0%

What do the screens show for `C=CC[n+]1c(-c2ccc(C)cc2)csc1Nc1ccc(NC(C)=O)cc1`?
Pf growth 48h: inconclusive; AMA1-RON2 inh: -17%; Shiga toxin inh: -17; CHX counter: -5; Pf growth 96h: 0%; SARS PLpro yeast: -8%

What do the screens show for `O=C(Nc1ccccc1)C1=C[C@@H](c2csc3ccccc23)C[C@@H](OCc2ccc(CO)cc2)O1`?
Pf growth 48h: inconclusive; AMA1-RON2 inh: -7%; Shiga toxin inh: 7; CHX counter: -1; Pf growth 96h: 9.3µM*; SARS PLpro yeast: -2%

Results for COc1ccc(CCNC(=O)C2CCCN(c3nn4c(=O)cc(C)nc4s3)C2)cc1OC (stereo not given) ?
Pf growth 48h: inconclusive; AMA1-RON2 inh: 15%; Shiga toxin inh: 7; CHX counter: 2; Pf growth 96h: inconclusive; SARS PLpro yeast: -5%

What do the screens show for `COc1ccccc1N1CCN(CCS(=O)(=O)c2cc(Cl)ccc2Cl)CC1`?
AMA1-RON2 inh: 1%

Results for Cc1ccc2cc(CCNC(=O)c3ccco3)c(=O)[nH]c2c1 ?
Pf growth 48h: 59%; AMA1-RON2 inh: -3%; Shiga toxin inh: 63*; CHX counter: 31*; SARS PLpro yeast: -3%

Results for O=C(CCl)N1c2ccccc2Sc2ccc3ccccc3c21 ?
AMA1-RON2 inh: -4%

What do the screens show for `O=C1CC(NC(=O)C(F)(F)F)c2cc3c(cc21)OCO3` (stereo not given)?
Pf growth 48h: inactive; AMA1-RON2 inh: -2%; Shiga toxin inh: -5; CHX counter: -2; Pf growth 96h: -21%; SARS PLpro yeast: 0%

What do the screens show for `CCCC(O)(c1ccc(Cl)cc1)C(CN1CCOCC1)c1ccccc1` (stereo not given)?
AMA1-RON2 inh: -11%; Shiga toxin inh: -19; CHX counter: -4; Pf growth 96h: inconclusive; SARS PLpro yeast: -19%

What do the screens show for `CC(=O)c1c(C)[nH]c(C(=O)OCc2cccc(C)c2)c1C`?
Pf growth 48h: 46%; AMA1-RON2 inh: 0%; Shiga toxin inh: 95*; CHX counter: 36*; Pf growth 96h: 103%; SARS PLpro yeast: -16%

Results for CCCCOC(=O)Nc1ccc(C(N)=O)cc1 ?
Pf growth 48h: 106%; AMA1-RON2 inh: -3%; Shiga toxin inh: 76*; CHX counter: 37*; Pf growth 96h: -2%; SARS PLpro yeast: -14%

Results for COc1ccc(NS(=O)(=O)c2ccc(NC(=S)NC(=O)c3ccc(Br)cc3)cc2)nn1 ?
Pf growth 48h: 19%; AMA1-RON2 inh: 29%; Shiga toxin inh: -8; CHX counter: -2; Pf growth 96h: 12µM*; SARS PLpro yeast: -13%

Results for CCCc1cc(=O)[nH]c(SCC(=O)Nc2ccc(N3CCCCC3)cc2)n1 ?
AMA1-RON2 inh: -1%; SARS PLpro yeast: -18%

Results for COc1ccc(N)cc1-n1c(C)ccc1C ?
Pf growth 48h: inconclusive; AMA1-RON2 inh: -5%; Shiga toxin inh: 37*; CHX counter: 25*; Pf growth 96h: 35%; SARS PLpro yeast: -1%

How did COc1cccc(C(=O)N2CCN(c3ncccn3)CC2)c1 do in these assays?
Pf growth 48h: 6%; AMA1-RON2 inh: -3%; Shiga toxin inh: -6; CHX counter: -3; Pf growth 96h: 0%; SARS PLpro yeast: 25%

What do the screens show for `CC(C)Cn1nc(C(=O)NCc2ccccc2CN2CCCC2)c2ccccc2c1=O`?
Pf growth 48h: inconclusive; AMA1-RON2 inh: -1%[11.6 µM]; Pf growth 96h: inconclusive; SARS PLpro yeast: -1%

What do the screens show for `CCOC(=O)c1c(C)[nH]c(C)c1C(=O)CSc1nnc(-c2ccco2)n1Cc1ccccc1`?
Pf growth 48h: 7.4µM*; AMA1-RON2 inh: -10%; Shiga toxin inh: -3; CHX counter: -2; Pf growth 96h: 15µM*; SARS PLpro yeast: -5%

Results for O=C1CC2C(CC(OC(=O)c3ccc(-c4ccccc4)cc3)C2CO)O1 (stereo not given) ?
Pf growth 48h: 132%; AMA1-RON2 inh: 12%; Shiga toxin inh: 49*; CHX counter: 30*; SARS PLpro yeast: -3%

Results for Cc1cc(=O)[nH]c(COc2ccccc2)n1 ?
Pf growth 48h: 56%; AMA1-RON2 inh: -4%; Shiga toxin inh: -8; CHX counter: 3; SARS PLpro yeast: -1%

Results for CCn1c(SCC(=O)Nc2ccc(OC)cc2OC)nc2nc3c(cc2c1=O)COC(C)(C)C3 ?
Pf growth 48h: inconclusive; AMA1-RON2 inh: -11%; Shiga toxin inh: 15; CHX counter: -3; Pf growth 96h: 8.3µM*; SARS PLpro yeast: 3%

How did COc1ccc(N2CCN(CCCNC(=O)C(=O)c3c[nH]c4ccccc34)CC2)cc1 do in these assays?
Pf growth 48h: 3.7µM*; AMA1-RON2 inh: inconclusive; Shiga toxin inh: 16; CHX counter: -1; Pf growth 96h: 2.1µM*; SARS PLpro yeast: 0%

Results for CCN1CCN(c2ccc(NC(=O)c3ccc(Br)o3)cc2)CC1 ?
Pf growth 48h: 58%; AMA1-RON2 inh: -17%; Shiga toxin inh: 111*; CHX counter: 43*; Pf growth 96h: 44%; SARS PLpro yeast: 0%

Results for COc1ccccc1/C=C/C(=O)Nc1cccnc1Cl ?
Pf growth 48h: 41%; AMA1-RON2 inh: 0%; Shiga toxin inh: 51*; CHX counter: 30*; Pf growth 96h: 47%; SARS PLpro yeast: 1%

What do the screens show for `O=C(COC(=O)Cn1cc(C(F)(F)F)ccc1=O)NCc1ccccc1`?
Pf growth 48h: 32%; AMA1-RON2 inh: 4%; Pf growth 96h: 33%; SARS PLpro yeast: 3%

Results for O=C(NCCc1c[nH]c2ccccc12)c1c(Cl)nc2sccn12 ?
Pf growth 48h: 24%; AMA1-RON2 inh: -2%; Shiga toxin inh: 44; CHX counter: 23*; Pf growth 96h: -10%; SARS PLpro yeast: 7%

What do the screens show for `COc1ccc(CNCC(O)(c2ccc(F)cc2)c2ccc(F)cc2)cc1`?
Pf growth 48h: 12µM*; AMA1-RON2 inh: -4%; Shiga toxin inh: 42; CHX counter: 24; Pf growth 96h: inconclusive; SARS PLpro yeast: 1%
